In experiment [1] the target is Bile acid receptor (Homo sapiens) (UniProt Q96RI1). The experiment is described as follows: ATG_IR1_CIS: Attagene CIS-FACTORIAL HepG2 Assay for human Nuclear Receptor Subfamily 1 Group H Member 4 (NR1H4), IR1 submotif (AID 2282946). The following applies: IR1 reporter transcription, actives raise or lower the signal. The method in brief: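 HepG2 cells transiently transfected with multiplexed cis-element reporter units read endogenous transcription factor activity. After 24 h compound exposure, reporter mRNA was quantified by RT-PCR, fluorescent labelling, HpaI digestion and capillary electrophoresis; bidirectional fitting versus DMSO baseline.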
Chain of Bile acid receptor (Homo sapiens) (Q96RI1 whole entry, looked up): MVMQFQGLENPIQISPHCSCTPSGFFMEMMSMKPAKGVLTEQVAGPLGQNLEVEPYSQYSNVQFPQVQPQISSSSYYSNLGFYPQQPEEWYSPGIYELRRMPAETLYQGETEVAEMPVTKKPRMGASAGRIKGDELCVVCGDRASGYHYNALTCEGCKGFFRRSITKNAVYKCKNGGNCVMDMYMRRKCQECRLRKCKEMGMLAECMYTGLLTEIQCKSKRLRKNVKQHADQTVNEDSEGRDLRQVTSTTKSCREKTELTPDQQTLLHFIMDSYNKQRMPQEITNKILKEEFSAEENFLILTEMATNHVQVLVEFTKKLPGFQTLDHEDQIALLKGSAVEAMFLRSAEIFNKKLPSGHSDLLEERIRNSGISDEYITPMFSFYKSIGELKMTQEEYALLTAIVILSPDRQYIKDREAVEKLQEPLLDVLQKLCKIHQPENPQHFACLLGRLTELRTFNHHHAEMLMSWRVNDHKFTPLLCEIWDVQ

A short description of experiment [2]: ATG_GRE_CIS: Attagene CIS-FACTORIAL HepG2 Assay for human Glucocorticoid Response Elements (GRE) (AID 2282947). The following applies: HepG2 GRE cis-reporter, Attagene multiplex mRNA; actives raise or lower the signal. A digest of the protocol:
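Reporter transcripts read by RT-PCR with capillary electrophoresis fluorescence after a 24 h chemical exposure of HepG2 cells transiently transfected with multiple cis-element reporter units. Gain or loss fitted against DMSO.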

The nature of experiment [3]: ATG_ISRE_CIS: Attagene CIS-FACTORIAL HepG2 Assay for human Interferon Regulatory Factor 1 (IRF1) binding to an Interferon-Stimulated Response Element (ISRE) (AID 2282948). Particulars: HepG2 ISRE cis-reporter (Attagene), mRNA transcription readout; actives raise or lower the signal. A digest of the protocol:
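Endogenous transcription factor activity read as reporter transcript abundance via RT-PCR and capillary electrophoresis. HepG2 cells transiently transfected, 24 h chemical exposure. Gain or loss fitted against DMSO baseline.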

Experiment [4] in a line: ATG_M_32_CIS: Attagene CIS-FACTORIAL HepG2 Assay for M32 Transcription Factor (Internal Marker) (AID 2282949).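 Further: background control marker of the multiplexed CIS panel rather than a real target.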 Particulars: HepG2 Attagene cis-factorial M32 reporter, mRNA; actives raise or lower the signal. A digest of the protocol: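 HepG2 transfectants (cis-regulated reporter transcription units) dosed 24 h. Reporter mRNA by RT-PCR plus CE, analysed as gain or loss relative to DMSO.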

Experiment [5] concerns the target Hypoxia-inducible factor 1-alpha (Homo sapiens) (UniProt Q16665). The experiment is described as follows: ATG_HIF1a_CIS: Attagene CIS-FACTORIAL HepG2 Assay for human Hypoxia Inducible Factor 1 (HIF1A) (AID 2282951). Particulars: HepG2 Attagene cis-factorial HIF1a reporter transcription; actives raise or lower the signal. The method in brief:
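Dosed 24 h, transfected HepG2 cells yielded total RNA whose reporter transcripts were RT-PCR-amplified and sized by capillary electrophoresis using fluorescent labelling; DMSO defined baseline, with gain and loss of signal both fitted.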

The target in experiment [6] is Hepatocyte nuclear factor 6 (Homo sapiens) (UniProt Q9UBC0). The experiment is described as follows: ATG_HNF6_CIS: Attagene CIS-FACTORIAL HepG2 Assay for human Hepatocyte Nuclear Factor 6 (HNF6) (AID 2282952). The following applies: HepG2 Attagene cis-factorial HNF6 reporter transcription; actives raise or lower the signal. A digest of the protocol:
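First, HepG2 cells were transfected with the multiplexed cis reporter library and dosed with chemical for 24 h. Next, RNA was reverse-transcribed, PCR-amplified and fluorescently labelled. Finally, HpaI-digested fragments were read by capillary electrophoresis.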

In experiment [7] the target is Heat shock factor protein 1 (Homo sapiens) (UniProt Q00613). The experiment is described as follows: ATG_HSE_CIS: Attagene CIS-FACTORIAL HepG2 Assay for human Heat Shock Transcription Factor 1 (HSE) (AID 2282953). Particulars: HepG2 HSE cis-reporter, Attagene RNA transcription; actives raise or lower the signal. The method in brief: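 Reporter mRNA induction in HepG2 is measured 24 h after dosing, using transiently transfected multiplexed cis-regulated reporter units. Signal comes from capillary electrophoresis of labelled RT-PCR products, with DMSO as negative control.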
Chain of Heat shock factor protein 1 (Homo sapiens) (Q00613 whole entry, looked up): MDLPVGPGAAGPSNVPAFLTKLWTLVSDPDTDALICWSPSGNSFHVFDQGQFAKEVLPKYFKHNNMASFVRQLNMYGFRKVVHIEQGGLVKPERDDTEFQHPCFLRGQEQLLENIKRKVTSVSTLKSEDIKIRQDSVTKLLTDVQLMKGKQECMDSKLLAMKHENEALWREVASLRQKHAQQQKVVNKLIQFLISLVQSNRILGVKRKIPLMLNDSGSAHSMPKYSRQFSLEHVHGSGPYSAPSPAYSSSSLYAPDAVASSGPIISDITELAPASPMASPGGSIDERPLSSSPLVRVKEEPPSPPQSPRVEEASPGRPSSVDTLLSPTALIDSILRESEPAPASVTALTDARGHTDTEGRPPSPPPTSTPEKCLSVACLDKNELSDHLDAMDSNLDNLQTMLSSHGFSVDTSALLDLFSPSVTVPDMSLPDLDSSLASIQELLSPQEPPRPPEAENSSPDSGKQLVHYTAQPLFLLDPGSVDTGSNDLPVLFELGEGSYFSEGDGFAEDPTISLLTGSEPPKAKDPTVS

Experiment [8] can be described thus: ATG_MRE_CIS: Attagene CIS-FACTORIAL HepG2 Assay for human Metal Responsive Element (MRE) (AID 2282954). Particulars: HepG2 MRE cis-reporter transcription, Attagene multiplex; actives raise or lower the signal. The method in brief:
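Endogenous MRE-dependent transcription read as reporter mRNA in transiently transfected human HepG2 cells at 24 h. RNA reverse-transcribed, PCR-amplified, labelled and resolved by capillary electrophoresis; gain or loss relative to DMSO.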

A short description of experiment [9]: ATG_PBREM_CIS: Attagene CIS-FACTORIAL HepG2 Assay for human Phenobarbital-responsive Enhancer Module (PBREM) (AID 2282955). Particulars: HepG2 PBREM cis-reporter, Attagene multiplexed transcription; actives raise or lower the signal. A digest of the protocol:
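Transfected liver-derived HepG2 cells exposed 24 h; PBREM reporter transcript quantified via RT-PCR and capillary electrophoresis, with activity in either direction referenced to DMSO.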

Experiment [10] can be described thus: ATG_PXRE_CIS: Attagene CIS-FACTORIAL HepG2 Assay for human Pregnane X Receptor Element (PXRE) (AID 2282957). The following applies: HepG2 Attagene CIS-FACTORIAL PXRE reporter, mRNA; actives raise or lower the signal. A digest of the protocol: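 After a 24 h chemical incubation, total RNA from transfected HepG2 cells was reverse-transcribed and reporter cDNA amplified, FAM-labeled, HpaI-digested and sized by capillary electrophoresis. DMSO served as baseline for bidirectional curve fitting.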

Experiment [11] in a line: ATG_RORE_CIS: Attagene CIS-FACTORIAL HepG2 Assay for human RAR-related Orphan Receptor Element (RORE) (AID 2282959). The following applies: HepG2 Attagene cis-factorial RORE reporter, mRNA; actives raise or lower the signal. A digest of the protocol: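 Transiently transfected HepG2 reporter cells were treated 24 h. Reporter transcripts were detected by RT-PCR and capillary electrophoresis, with bidirectional fitting against DMSO.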

Experiment [12] can be described thus: ATG_Sox_CIS: Attagene CIS-FACTORIAL HepG2 Assay for human SRY-box transcription factor (SOX) (AID 2282960). The following applies: HepG2 Attagene cis-factorial SOX reporter, mRNA; actives raise or lower the signal. The method in brief: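 Gain- or loss-of-signal endpoint, fitted bidirectionally with DMSO as negative control. Based on reporter mRNA from transfected HepG2 cells harvested 24 h post-treatment and quantified via RT-PCR and capillary electrophoresis.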

Experiment [13] has as its target Transcription factor Sp1 (Homo sapiens) (UniProt P08047). The experiment is described as follows: ATG_Sp1_CIS: Attagene CIS-FACTORIAL HepG2 Assay for human Specificity Protein 1 (Sp1) (AID 2282961). Particulars: HepG2 Sp1 cis-reporter transcription, actives raise or lower the signal. A digest of the protocol: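 Endpoint reflects endogenous Sp1 transcriptional activity, not an exogenous fusion protein: HepG2 cells with transfected cis-regulated reporters, 24 h dosing, RT-PCR/capillary electrophoresis mRNA read-out, DMSO-normalised bidirectional fit.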

The nature of experiment [14]: ATG_SREBP_CIS: Attagene CIS-FACTORIAL HepG2 Assay for human Sterol Regulatory Element Binding (SREBP) (AID 2282962). Particulars: HepG2 Attagene cis-factorial SREBP reporter, mRNA; actives raise or lower the signal. The method in brief:
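Endogenous SREBP activity read as cis-element-driven reporter transcript in transiently transfected HepG2, 24 h post-dosing; quantified via RT-PCR plus capillary electrophoresis of fluorescent fragments. Gain or loss of signal fitted relative to DMSO baseline.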

The target in experiment [15] is Signal transducer and activator of transcription 3 (Homo sapiens) (UniProt P40763). The experiment is described as follows: ATG_STAT3_CIS: Attagene CIS-FACTORIAL HepG2 Assay for human Signal Transducer and Activator of Transcription 3 (STAT3) (AID 2282963). Particulars: HepG2, Attagene cis-factorial STAT3 reporter transcription; actives raise or lower the signal. The method in brief: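 Readout is reporter transcript quantified by RT-PCR and capillary electrophoresis, with 6-FAM primer extension and HpaI digestion. Total RNA is taken 24 h after dosing transiently transfected HepG2 carrying cis-regulated reporter units. Bidirectional fit against DMSO.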
Chain of Signal transducer and activator of transcription 3 (Homo sapiens) (P40763 whole entry, looked up): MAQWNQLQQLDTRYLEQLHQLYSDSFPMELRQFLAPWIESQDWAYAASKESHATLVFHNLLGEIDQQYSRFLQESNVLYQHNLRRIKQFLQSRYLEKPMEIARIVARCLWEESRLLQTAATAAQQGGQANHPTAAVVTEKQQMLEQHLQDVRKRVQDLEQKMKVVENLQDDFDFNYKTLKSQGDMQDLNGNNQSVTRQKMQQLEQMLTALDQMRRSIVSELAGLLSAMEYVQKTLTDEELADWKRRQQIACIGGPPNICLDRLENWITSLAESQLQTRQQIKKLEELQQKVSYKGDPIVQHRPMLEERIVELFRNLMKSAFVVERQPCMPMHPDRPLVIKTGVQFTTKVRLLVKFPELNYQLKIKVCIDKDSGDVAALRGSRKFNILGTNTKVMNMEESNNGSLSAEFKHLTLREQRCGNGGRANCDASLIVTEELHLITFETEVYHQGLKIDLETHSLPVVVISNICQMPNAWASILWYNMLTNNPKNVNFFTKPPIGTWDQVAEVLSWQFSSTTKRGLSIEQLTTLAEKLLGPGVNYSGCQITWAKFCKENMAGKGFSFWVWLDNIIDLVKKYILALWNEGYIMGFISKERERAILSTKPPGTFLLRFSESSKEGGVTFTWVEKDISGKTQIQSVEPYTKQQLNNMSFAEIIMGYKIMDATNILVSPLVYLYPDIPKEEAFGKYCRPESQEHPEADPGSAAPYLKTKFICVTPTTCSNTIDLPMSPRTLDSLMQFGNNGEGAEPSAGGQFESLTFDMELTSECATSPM

Experiment [16] can be described thus: ATG_TA_CIS: Attagene CIS-FACTORIAL HepG2 Assay for human TA Basal Promoter (AID 2282964). The following applies: HepG2 Attagene CIS-factorial TA basal promoter reporter; actives raise or lower the signal. A digest of the protocol:
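Cis-factorial format in HepG2: reporters report endogenous factors, not chimeric Gal4 fusions. After 24 h treatment, reporter transcripts were measured by RT-PCR-capillary electrophoresis fluorescence, analysed bidirectionally versus DMSO.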

The nature of experiment [17]: ATG_TCF_b_cat_CIS: Attagene CIS-FACTORIAL HepG2 Assay for human T-Cell-Factor with beta-catenin (TCF/b-cat) (AID 2282965). Particulars: HepG2 TCF/beta-catenin cis-reporter transcription, actives raise or lower the signal. The method in brief:
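Endogenous TCF/LEF activity read as reporter transcript level via RT-PCR and capillary electrophoresis fluorescence in transfected HepG2, 24 h exposure; gain or loss of signal fitted against DMSO controls.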

The nature of experiment [18]: ATG_PPRE_CIS: Attagene CIS-FACTORIAL HepG2 Assay for human Peroxisome Proliferator-activated Response Element (PPRE) (AID 2282958). The following applies: HepG2 PPRE cis-element reporter, Attagene transcription factor profiling; actives raise or lower the signal. The method in brief: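 Measured endpoint: PPRE-controlled reporter mRNA, detected by RT-PCR and capillary electrophoresis fluorescence, from transiently transfected HepG2 cells 24 h after dosing. Curves fitted in both directions using DMSO baseline.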

A short description of experiment [19]: ATG_M_06_CIS: Attagene CIS-FACTORIAL HepG2 Assay for M06 Transcription Factor (Internal Marker) (AID 2282950). The following applies: HepG2 Attagene CIS-FACTORIAL M06 internal marker reporter; actives raise or lower the signal. The method in brief: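 Measured 24 h post-dosing in transiently transfected HepG2 cells, this internal-marker endpoint reports reporter mRNA via RT-PCR with fluorescent primer extension and capillary electrophoresis. DMSO served as negative control and baseline for bidirectional fitting.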

Experiment [20] addresses Paired box protein Pax-6 (Homo sapiens) (UniProt P26367). Nature of the experiment: ATG_Pax6_CIS: Attagene CIS-FACTORIAL HepG2 Assay for human Paired Box 6 (PAX6) (AID 2282956). Particulars: HepG2 CIS-FACTORIAL PAX6 reporter transcription, RNA readout; actives raise or lower the signal. The method in brief:
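Read-out is reporter transcript level, measured by RT-PCR with fluorescent primer extension and capillary electrophoresis after 24 h dosing of transfected HepG2 cells. Activity in either direction fitted relative to DMSO control.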

Structures are written as SMILES. Active and inactive are the calls of the source. How the source made its calls: active means hit-call score of the fitted dose curve at least 0.9, where 1 is the maximum; inactive means score below 0.9.

Chain of Hypoxia-inducible factor 1-alpha (Homo sapiens) (Q16665 whole entry, looked up): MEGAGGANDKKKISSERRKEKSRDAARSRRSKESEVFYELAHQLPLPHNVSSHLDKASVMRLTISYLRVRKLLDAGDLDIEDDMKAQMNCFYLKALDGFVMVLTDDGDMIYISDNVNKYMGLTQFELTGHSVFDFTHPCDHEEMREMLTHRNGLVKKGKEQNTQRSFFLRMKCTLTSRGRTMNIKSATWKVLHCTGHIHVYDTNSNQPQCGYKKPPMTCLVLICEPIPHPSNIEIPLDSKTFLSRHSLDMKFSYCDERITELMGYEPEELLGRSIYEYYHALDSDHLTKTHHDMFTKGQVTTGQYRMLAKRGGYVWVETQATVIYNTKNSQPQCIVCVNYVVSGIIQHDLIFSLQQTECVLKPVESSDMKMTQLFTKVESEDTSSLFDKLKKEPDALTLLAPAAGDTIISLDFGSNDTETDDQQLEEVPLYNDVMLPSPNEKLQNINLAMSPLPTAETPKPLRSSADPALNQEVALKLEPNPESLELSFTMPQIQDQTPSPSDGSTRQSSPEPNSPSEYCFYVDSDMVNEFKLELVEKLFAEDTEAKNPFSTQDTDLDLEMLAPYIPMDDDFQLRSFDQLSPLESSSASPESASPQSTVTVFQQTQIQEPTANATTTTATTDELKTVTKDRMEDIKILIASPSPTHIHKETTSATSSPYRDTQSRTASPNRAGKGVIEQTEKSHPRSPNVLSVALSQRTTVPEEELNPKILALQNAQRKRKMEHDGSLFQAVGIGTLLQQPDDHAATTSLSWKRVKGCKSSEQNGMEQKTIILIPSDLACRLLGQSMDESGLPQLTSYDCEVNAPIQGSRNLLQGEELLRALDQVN
Chain of Transcription factor Sp1 (Homo sapiens) (P08047 whole entry, looked up, the tested form may be a part): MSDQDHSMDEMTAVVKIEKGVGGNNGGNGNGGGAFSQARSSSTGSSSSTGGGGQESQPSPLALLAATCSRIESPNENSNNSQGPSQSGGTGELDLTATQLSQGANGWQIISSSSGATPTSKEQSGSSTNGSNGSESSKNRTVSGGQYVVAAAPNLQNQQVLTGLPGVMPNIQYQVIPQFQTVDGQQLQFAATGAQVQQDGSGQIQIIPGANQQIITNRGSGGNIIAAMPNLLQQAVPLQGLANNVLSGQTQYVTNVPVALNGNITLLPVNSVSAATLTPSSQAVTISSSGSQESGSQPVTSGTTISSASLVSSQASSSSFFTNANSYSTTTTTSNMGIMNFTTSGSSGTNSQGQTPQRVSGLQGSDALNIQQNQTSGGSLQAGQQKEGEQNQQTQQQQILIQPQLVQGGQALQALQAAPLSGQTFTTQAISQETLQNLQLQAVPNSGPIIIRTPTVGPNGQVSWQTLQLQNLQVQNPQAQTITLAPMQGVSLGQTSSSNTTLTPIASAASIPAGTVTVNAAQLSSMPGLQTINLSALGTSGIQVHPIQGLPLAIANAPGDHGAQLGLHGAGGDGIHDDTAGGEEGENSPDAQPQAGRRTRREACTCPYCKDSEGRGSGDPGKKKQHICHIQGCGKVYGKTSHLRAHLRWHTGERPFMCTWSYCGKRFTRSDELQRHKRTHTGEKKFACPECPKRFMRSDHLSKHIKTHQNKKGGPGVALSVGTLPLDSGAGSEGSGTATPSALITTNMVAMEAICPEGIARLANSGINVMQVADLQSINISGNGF
Chain of Hepatocyte nuclear factor 6 (Homo sapiens) (Q9UBC0 whole entry, looked up, the tested form may be a part): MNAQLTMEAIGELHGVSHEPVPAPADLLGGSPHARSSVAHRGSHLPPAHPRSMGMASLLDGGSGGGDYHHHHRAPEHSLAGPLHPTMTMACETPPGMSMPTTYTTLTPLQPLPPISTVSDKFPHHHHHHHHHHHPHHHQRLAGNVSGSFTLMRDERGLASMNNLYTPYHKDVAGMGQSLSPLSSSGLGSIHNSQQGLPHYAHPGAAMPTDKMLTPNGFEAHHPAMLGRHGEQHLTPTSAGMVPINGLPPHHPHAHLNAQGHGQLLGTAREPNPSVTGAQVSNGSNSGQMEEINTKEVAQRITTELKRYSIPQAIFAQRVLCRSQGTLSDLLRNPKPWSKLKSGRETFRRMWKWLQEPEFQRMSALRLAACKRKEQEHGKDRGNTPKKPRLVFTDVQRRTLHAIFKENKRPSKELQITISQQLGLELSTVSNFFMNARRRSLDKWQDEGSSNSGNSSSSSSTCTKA
Chain of Paired box protein Pax-6 (Homo sapiens) (P26367 whole entry, looked up): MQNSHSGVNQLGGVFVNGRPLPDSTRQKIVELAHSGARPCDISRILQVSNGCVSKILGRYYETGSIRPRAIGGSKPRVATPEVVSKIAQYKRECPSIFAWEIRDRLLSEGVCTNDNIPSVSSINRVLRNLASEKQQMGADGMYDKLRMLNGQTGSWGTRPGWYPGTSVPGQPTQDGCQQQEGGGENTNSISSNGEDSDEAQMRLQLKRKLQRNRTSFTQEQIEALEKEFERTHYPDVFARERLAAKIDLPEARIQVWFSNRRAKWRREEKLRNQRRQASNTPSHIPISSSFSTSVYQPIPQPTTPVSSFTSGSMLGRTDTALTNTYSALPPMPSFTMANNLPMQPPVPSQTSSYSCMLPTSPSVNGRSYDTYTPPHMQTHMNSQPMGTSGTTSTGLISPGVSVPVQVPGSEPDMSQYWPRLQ

Turning to `Cc1cccc(N)c1N`, the compound was called inactive in experiment [1], in experiment [2], in experiment [3], in experiment [4], in experiment [6] and in [7]. For the same compound, the outcome in experiment [9], in experiment [10], in experiment [12], in experiment [13], in experiment [14] and in [15] was inactive. Besides, the result in [16] was inactive. The concentration at half-maximal activity (AC50) (as a rule, the concentration at which the activity in the assay is half-maximal) is 2.66 µM (active) in experiment [5], 106 µM (active) in experiment [8], 106 µM (active) in experiment [11] and 190 µM (active) in [17].

Take `Clc1ccc(C(c2ccc(Cl)cc2)C(Cl)Cl)cc1`: the AC50 in experiment [1] was 21.2 µM (active); in experiment [3], 49.4 µM (active); in experiment [7], 51.7 µM (active); in experiment [8], 50.6 µM (active); in [9] it was 56.8 µM (active); in experiment [10], 8.73 µM (active). Further, the AC50 in experiment [13] was 59.8 µM (active); in experiment [14], 56.4 µM (active). Moreover, the compound was called inactive in experiment [2], in experiment [4], in experiment [5], in experiment [6], in [18] and in experiment [11]. Moreover, the compound was called inactive in experiment [12], in experiment [16] and in [17].

Take `CC(C)(OOC(C)(C)c1ccccc1)c1ccccc1`: the compound was classed as inactive in experiment [1], in [4], in experiment [19], in experiment [5], in [7] and in experiment [20]. Besides, the call in experiment [18], in [11], in [12], in experiment [16] and in [17] was inactive. The AC50 in [2] is 78.3 µM (active); in experiment [3], 100 µM (active); in experiment [6] it was 100 µM (active); in experiment [8], 64 µM (active); in [9] it was 25.3 µM (active); in experiment [10] it was 25 µM (active). Also, the AC50 is 45.4 µM (active) in experiment [13], 62.9 µM (active) in experiment [14] and 100 µM (active) in experiment [15].

For the compound `O=C1CCCO1`, the result in [1], in [2], in [3], in experiment [4], in experiment [5] and in [6] was inactive. The outcome in experiment [7], in [8], in [9], in experiment [20], in [10] and in [18] was inactive. In addition, the result in [11], in experiment [12], in experiment [13], in experiment [14], in [15] and in experiment [16] was inactive. Moreover, in [17], the result was inactive.

Values taken from PubChem BioAssay (EPA / NIEHS).
